Source: PubChem BioAssay
Rows were chosen to be rich in hits. Some 4.4% of all compounds tested hit in one or more screens of this group.
D1 agonist = agonists of human D1 dopamine receptor; P21728; HEK293 T-REx D1 cells, calcium flux, agonist mode; activation, % at 2 µM; 360,000 tested, 1% active; AID 504660; also: 0% is about no effect
Target sequence (P21728 whole entry, looked up): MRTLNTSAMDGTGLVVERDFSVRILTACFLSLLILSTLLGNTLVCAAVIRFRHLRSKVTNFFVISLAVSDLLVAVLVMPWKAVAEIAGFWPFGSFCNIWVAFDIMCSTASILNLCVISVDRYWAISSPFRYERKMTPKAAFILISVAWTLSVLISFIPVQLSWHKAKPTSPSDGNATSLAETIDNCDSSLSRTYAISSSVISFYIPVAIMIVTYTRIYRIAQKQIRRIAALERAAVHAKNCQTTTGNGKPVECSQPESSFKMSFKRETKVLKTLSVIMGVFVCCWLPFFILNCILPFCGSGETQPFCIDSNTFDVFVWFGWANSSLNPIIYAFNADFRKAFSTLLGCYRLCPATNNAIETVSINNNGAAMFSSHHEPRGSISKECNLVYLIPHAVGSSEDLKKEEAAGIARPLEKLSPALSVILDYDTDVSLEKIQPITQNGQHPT
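Agonism was scored from calcium flux recorded over 180 s (1 read/s) after pintool compound addition, following a 10-cycle baseline. Cells were inducible force-coupled HEK293 TREx D1, plated overnight at 30 C and loaded with no-wash calcium dye.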
TRHR ag = agonists of human TRH receptor. P34981. TRHR cells, calcium flux fluo-8, FDSS agonist mode. activation, % at 2 µM. 360,000 tested, 0.18% active; also: 0% is about no effect
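TRHR-expressing cells loaded with fluo-8 calcium dye; 23 nL library compound pin-transferred, kinetic FDSS fluorescence (Ex 480/Em 530) recorded about 180 s for agonist-induced calcium release, before a 10 nM TRH EC20 addition for potentiator mode.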
D1 PAM = potentiators of human D1 dopamine receptor. P21728. 360,000 tested, 0.036% active. potentiation, % at 10 µM. HEK293 TREx D1 cells, calcium flux, dopamine EC20 potentiation; in the data active = potentiation above about 30%; also: 0% is about no effect
TRHR enhancer = allosteric enhancers of human TRH receptor; enhancement, % at 2 µM; AID 493056; TRHR cells, fluo-8 calcium fluorescence, EC20 TRH enhancement; P34981; 360,000 tested, 0.66% active; in the data active = enhancement above about 30%; also: 0% is about no effect
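Enhancer read-out: after compound pinning and an initial kinetic agonist-mode read, an EC20 of TRH (10 nM final) was injected and fluo-8 calcium signal (Ex 480/Em 530) followed at 1 s/cycle for 100 cycles in TRHR-expressing cells.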
USP1-UAF1 inh = blocks the human USP1/UAF1 deubiquitinase complex; O94782; recombinant USP1/UAF1, Ub-Rhodamine cleavage fluorescence; Potency, µM (doses to about 57.1 µM), for inactives: at the highest dose activity change, negative = inhibition, usual class: inhibitors; 390,000 tested, 0.23% active; active = well fitted inhibition curve with a large enough effect; inconclusive = small, poorly fitted or top-dose-only effect; inactive = no such curve, though single readings can be large or run the other way; also: potency is read from the fitted curve at half-maximal effect; % is scaled to controls: 0 for no effect and ±100 for the full control effect; nearly all actives have a fitted effect of over 60% in size
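1 nM enzyme complex + cpd, 15 min RT; start with Ub-Rho 150nM final; kinetic fluorescence ex 480/em 540, 6 reads q60 s. Buffer 50mM HEPES pH 7.8, 0.5mM EDTA, 0.1 mg/ml BSA, 1mM TCEP, 0.01% Tween-20.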
D1 antag = blocks dopamine activation of the human D1 receptor; P21728; HEK293 TREx D1 cells, calcium flux, dopamine EC80; stronger effect = lower value; activity change, negative = inhibition, % at 10 µM; 360,000 tested, 3.2% active; in the data active = activity change below about -30%; also: % is scaled to controls: 0 for no effect and ±100 for the full control effect
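Cells carrying a force-coupled, tetracycline-inducible human D1 receptor report calcium flux. Each well gets a 10 s baseline, compound with 180 s monitoring, then an EC80 dopamine stimulus with a second 180 s kinetic read.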
An asterisk follows results filed as active; ? = inconclusive; . = no result given; ! = not active in a repeat. Rule as the data show it, unless noted: active = activation above about 30%; inactive = the rest.

SMILES	D1 agonist	TRHR ag	D1 PAM	TRHR enhancer	USP1-UAF1 inh	D1 antag
O=C(NNC(=O)c1ccc2c(=O)n3c(nc2c1)CCC3)c1cccc(Cl)c1	-3	1	-7	1	-2%	-32*
Cc1ccc(S(=O)(=O)Nc2ncnc3sc(C)c(C)c23)cc1	6	0	5	-1	-21%	-9
O=C(OCCN1CCN(C2=NS(=O)(=O)c3ccccc32)CC1)c1cccc(Br)c1	4	3	-9	-9	-15%	12
COc1ccc(/C=N/Nc2nc(NCc3ccco3)nc(Nc3ccc(OC)cc3)n2)cc1	2	0	-6	-1	-13%	-5
C#CCN1C(=O)S/C(=C\c2ccc(-c3ccc(Cl)c(C(=O)O)c3)o2)C1=O	2	1	4	32*	-24%	9
CCCCCCCCOC(=O)C[N+](C)(C)C/C=C(/C)Cl	1	0	-6	-6	-10%	9
CCn1c(SCC(=O)Nc2ccc3c(c2)OCO3)nnc1-c1cnccn1	0	0	-8	1	-4%	-32*
COc1ccc(Nc2nc3ccc(C)cc3nc2-n2nc(C)cc2C)cc1Cl	0	0	2	3	-27%	-4
Cc1ccc(Nc2nc3ccccc3c3nncn23)cc1C	3	-1	3	8	-24%	2
CCCCC(CC)CNC(=O)CCCn1c(=O)[nH]c2ccsc2c1=O (configuration not stated)	-1	0	1	-2	-3%	-1
CCN(CC(=O)Nc1c(F)cccc1F)C(=O)c1ccc2c(=O)n3c(nc2c1)CCC3	0	1	-1	1	-9%	0
Cc1cc(SCC(=O)OCC(=O)N2CCN(C(=O)c3ccco3)CC2)c(C)cc1Br	44*	0	-6	-6	-12%	-18
O=[N+]([O-])c1ncccc1OCc1ccc(-c2ccccc2)cc1	6	1	-7	7	-8%	-33*
CCCCNCC1CCCO1 (configuration not stated)	4	1	-6	-23	-21%	-91*
COc1cc(CC(=O)OCC(=O)NCC(C)C)cc(OC)c1OC	9	2	-3	-1	-21%	-33*
CC(C)c1ccccc1NC(=S)NC1CCN(Cc2ccccc2)CC1	10	1	-4	2	-14%	8
COC(=O)c1ccc(N2CCN(CC(=O)c3ccc(-c4ccccc4)cc3)CC2)c([N+](=O)[O-])c1	2	0	-8	-2	-3%	-34*
CCOC(=O)C1=C(C)NC(C)=C(C(=O)OCC)C1C(=O)OCC(=O)N(C)C	0	0	-2	17	-20%	-60*
Cn1c(=O)oc2cc(S(=O)(=O)NC(Cc3ccccc3)C(=O)Nc3ccc(F)cc3)ccc21 (configuration not stated)	1	0	1	0	-15%	-7
COCCn1c(SC(C)C(=O)NCC2CCCO2)nc2scc(-c3ccc(F)cc3)c2c1=O (configuration not stated)	1	0	-9	-5	-15%	-42*
COc1cc(CN2CCN(C(c3ccccc3)c3ccccc3)CC2)cc(OC)c1OC	6	0	-17	-1	-25%	-52*
COc1cccc(N2C(N)=NC(N)=NC2(C)C)c1	0	0	0	-1	-4%	-54*
Cc1cccc(-c2noc(-c3ccc(N4CCN(C)CC4)c([N+](=O)[O-])c3)n2)c1	-2	1	-2	3	?	-14
CC1(C)CC(=O)C2=C(C1)Nc1ccccc1N=C2	39*	19	10	-4	.	-11
O=C(O)CCCNS(=O)(=O)c1cccs1	2	0	-7	16	3%	-58*
SMILES	D1 agonist	TRHR ag	D1 PAM	TRHR enhancer	USP1-UAF1 inh	D1 antag
CCOCCCNCc1ccc(OCc2ccccc2Cl)cc1	36*	1	0	20	-12%	-13
COc1ccc(C(=O)NCC(=O)OCC(=O)N2CCCc3ccccc32)cc1	0	0	2	37*	-11%	0
O=C(NNC(=S)NC(=O)c1ccccc1[N+](=O)[O-])c1ccccc1O	1	2	-4	1	-15%	-5
CCc1ccccc1NC(=O)COC(=O)c1cccs1	-1	0	-10	-3	-17%	-16
Cc1ccc(-c2nnn(C/C(N)=N/O)n2)cc1	6	4	-2	36*	-17%	-39*
CN1CCN(/N=C/c2ccc(OCc3ccccc3)cc2)CC1	32*	0	-19	1	-5%	-69*
Cc1cc(C)c(C(=O)OCC(=O)Nc2cccc(S(=O)(=O)N3CCCCC3)c2)c(C)c1	37*	0	3	-3	-26%	0
CCCOc1ccc(NC(=O)CC2C(=O)N(c3ccc(OC)cc3)C(=O)N2CCc2ccncc2)cc1 (configuration not stated)	1	0	-2	2	10%	-42*
Cc1ccc(C)c(S(=O)(=O)c2nnn3c2nc(Nc2ccc(C)c(C)c2)c2sccc23)c1	1	-1	-5	11	?	-6
O=C(Nc1ccc(OC(F)F)c(Cl)c1)Nc1ccc2c(c1)OCO2	17	2	-9	-4	-15%	-36*
COc1ccc(-c2noc(C3CC(=O)N(c4ccc5c(c4)OCCO5)C3)n2)c(OC)c1 (configuration not stated)	5	0	2	7	-20%	2
COc1ccc(Cl)cc1NC(=O)C(OC)c1ccccc1 (configuration not stated)	8	0	1	8	-20%	-18
Cc1ccc(-n2c(=S)[nH]c3[nH]ncc3c2=O)cc1	3	1	-4	-8	-23%	-31*
CCN(CC)Cc1cc(CCNC(=O)c2ccc(Cl)cc2)ccc1O	1	0	-5	1	-8%	.
N=C1CCC(=N)c2c1c(O)c1ccccc1c2O	6	4	4	-3	25µM*	-12
O=C(Cc1cccs1)N/N=C\c1ccc([N+](=O)[O-])s1	3	2	-9	-6	-20%	-9
COc1ccc(CCc2nc(-c3ccc(-n4cccc4)cc3)no2)cc1	7	1	-3	9	-9%	-24
CCCCNC(=O)CN1C(=O)c2cccnc2Sc2ccccc21	3	0	-5	-2	-10%	7
